Measured values reported in the supplement of paper PMC10849652.
About 8,800 targets were measured; listed, in parts, are those with a hit and a random draw of the rest. About 0.5% of all pairs of compound and target were hits. A number with no mark means an inactive call.

Experiments:
Assay in all cases: log2 fold change, soluble protein after heating vs DMSO (PISA); higher = thermal stabilisation; K562 lysate, 10 uM; active = over 0.2 and 3.5 SD of the protein, either way, in both replicates (recomputed)
ibrutinib = compound: C=CC(=O)N1CCC[C@@H](n2nc(-c3ccc(Oc4ccccc4)cc3)c3c(N)ncnc32)C1 [ibrutinib]
Procedure, shortened: (§1)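 Soluble protein was defined as the supernatant remaining after 21,000xg for 90 min, following pooling of heated aliquots and adjustment to 0.5% NP-40 at 4°C. Before that, crude K562 extract at 1 mg/mL protein in PBS pH 7.4 with 1 mM MgCl2 was treated with 10 μM compound for 30 min and heated for 3 min across 48°C-58°C. Quantification used TMTpro 16plex LC-MS/MS with channel sums equalised, and values are log-two fold changes in thermal stability relative to solvent controls from duplicates.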

[1] = compound: CC(=O)c1cnc2ccc(-c3cc(Cl)c(O)c(Cl)c3)nc2c1N[C@H]1CC[C@H](CN(C)C)CC1
Procedure, shortened: as §1

ralimetinib = compound: CC(C)(C)Cn1c(N)nc2ccc(-c3[nH]c(C(C)(C)C)nc3-c3ccc(F)cc3)nc21 [ralimetinib]
Procedure, shortened: as §1

[2] = compound: CC(C)(O)CC(=O)NCCn1ccc2ncnc(Nc3ccc(Oc4cccc(C(F)(F)F)c4)c(Cl)c3)c21
Procedure, shortened: as §1

[3] = compound: CC(C)C1=C2N=C(C=C(N2N=C1)NCC3=CC=CC=C3)NCCCCCCN
Procedure, shortened: as §1

[4] = compound: CC1=C(C(CC(=O)N1)C2=CC=C(C=C2)C(F)(F)F)C(=O)NC3=C(C=C4C(=C3)C=NN4)F
Procedure, shortened: as §1

[5] = compound: CC1=C(C2=C(C=C1)C(=O)C3=CC=CC=C3N2CCCN)C
Procedure, shortened: as §1

[6] = compound: CC1=C(C=C(C=C1)NC(=O)C2=CC(=CC=C2)C(C)(C)C#N)NC3=CC4=C(C=C3)N=CN(C4=O)C
Procedure, shortened: as §1

[7] = compound: CC1=C(C=C(C=C1)NC(=O)C2=CC(=CC=C2)N(C)C)NC(=O)C3=CC=C(C=C3)O
Procedure, shortened: as §1

[8] = compound: CC1=CC=C(C=C1)SC2=C3C=C(SC3=CN=C2)C(=O)N
Procedure, shortened: as §1

vemurafenib = compound: CCCS(=O)(=O)Nc1ccc(F)c(C(=O)c2c[nH]c3ncc(-c4ccc(Cl)cc4)cc23)c1F [vemurafenib]
Procedure, shortened: as §1

[9] = compound: CCCS(=O)(=O)Nc1ccc(F)c(C(=O)c2c[nH]c3ncc(Cl)cc23)c1F
Procedure, shortened: as §1

barasertib = compound: CCN(CCCOc1ccc2c(Nc3cc(CC(=O)Nc4cccc(F)c4)[nH]n3)ncnc2c1)CCOP(=O)(O)O [barasertib]
Procedure, shortened: as §1

[10] = compound: CC[C@@H]1C(=O)N(C)c2cnc(Nc3ccc(C(=O)NC4CCN(C)CC4)cc3OC)nc2N1C1CCCC1
Procedure, shortened: as §1

volasertib = compound: CC[C@@H]1C(=O)N(C)c2cnc(Nc3ccc(C(=O)N[C@H]4CC[C@H](N5CCN(CC6CC6)CC5)CC4)cc3OC)nc2N1C(C)C [volasertib]
Procedure, shortened: as §1

[11] = compound: CCn1c(C(=O)N(C2CC2)C2CC2)cc2c3c(ncn3C)c(Nc3cc(C)n(C)n3)nc21
Procedure, shortened: as §1

[12] = compound: CCn1cc(-c2ccnc3[nH]c(-c4cccc(CN(C)C)c4)cc23)c(-c2ccc(NC(=O)N(C)C)cc2)n1
Procedure, shortened: as §1

[13] = compound: CN1CCC(CNc2ccc3ncc(-c4cccc(OC(F)(F)F)c4)n3n2)CC1
Procedure, shortened: as §1

saracatinib = compound: CN1CCN(CCOc2cc(OC3CCOCC3)c3c(Nc4c(Cl)ccc5c4OCO5)ncnc3c2)CC1 [saracatinib]
Procedure, shortened: as §1

sotrastaurin = compound: CN1CCN(c2nc(C3=C(c4c[nH]c5ccccc45)C(=O)NC3=O)c3ccccc3n2)CC1 [sotrastaurin]
Procedure, shortened: as §1

UniProt Q15058, sequence (Q15058 whole entry, looked up): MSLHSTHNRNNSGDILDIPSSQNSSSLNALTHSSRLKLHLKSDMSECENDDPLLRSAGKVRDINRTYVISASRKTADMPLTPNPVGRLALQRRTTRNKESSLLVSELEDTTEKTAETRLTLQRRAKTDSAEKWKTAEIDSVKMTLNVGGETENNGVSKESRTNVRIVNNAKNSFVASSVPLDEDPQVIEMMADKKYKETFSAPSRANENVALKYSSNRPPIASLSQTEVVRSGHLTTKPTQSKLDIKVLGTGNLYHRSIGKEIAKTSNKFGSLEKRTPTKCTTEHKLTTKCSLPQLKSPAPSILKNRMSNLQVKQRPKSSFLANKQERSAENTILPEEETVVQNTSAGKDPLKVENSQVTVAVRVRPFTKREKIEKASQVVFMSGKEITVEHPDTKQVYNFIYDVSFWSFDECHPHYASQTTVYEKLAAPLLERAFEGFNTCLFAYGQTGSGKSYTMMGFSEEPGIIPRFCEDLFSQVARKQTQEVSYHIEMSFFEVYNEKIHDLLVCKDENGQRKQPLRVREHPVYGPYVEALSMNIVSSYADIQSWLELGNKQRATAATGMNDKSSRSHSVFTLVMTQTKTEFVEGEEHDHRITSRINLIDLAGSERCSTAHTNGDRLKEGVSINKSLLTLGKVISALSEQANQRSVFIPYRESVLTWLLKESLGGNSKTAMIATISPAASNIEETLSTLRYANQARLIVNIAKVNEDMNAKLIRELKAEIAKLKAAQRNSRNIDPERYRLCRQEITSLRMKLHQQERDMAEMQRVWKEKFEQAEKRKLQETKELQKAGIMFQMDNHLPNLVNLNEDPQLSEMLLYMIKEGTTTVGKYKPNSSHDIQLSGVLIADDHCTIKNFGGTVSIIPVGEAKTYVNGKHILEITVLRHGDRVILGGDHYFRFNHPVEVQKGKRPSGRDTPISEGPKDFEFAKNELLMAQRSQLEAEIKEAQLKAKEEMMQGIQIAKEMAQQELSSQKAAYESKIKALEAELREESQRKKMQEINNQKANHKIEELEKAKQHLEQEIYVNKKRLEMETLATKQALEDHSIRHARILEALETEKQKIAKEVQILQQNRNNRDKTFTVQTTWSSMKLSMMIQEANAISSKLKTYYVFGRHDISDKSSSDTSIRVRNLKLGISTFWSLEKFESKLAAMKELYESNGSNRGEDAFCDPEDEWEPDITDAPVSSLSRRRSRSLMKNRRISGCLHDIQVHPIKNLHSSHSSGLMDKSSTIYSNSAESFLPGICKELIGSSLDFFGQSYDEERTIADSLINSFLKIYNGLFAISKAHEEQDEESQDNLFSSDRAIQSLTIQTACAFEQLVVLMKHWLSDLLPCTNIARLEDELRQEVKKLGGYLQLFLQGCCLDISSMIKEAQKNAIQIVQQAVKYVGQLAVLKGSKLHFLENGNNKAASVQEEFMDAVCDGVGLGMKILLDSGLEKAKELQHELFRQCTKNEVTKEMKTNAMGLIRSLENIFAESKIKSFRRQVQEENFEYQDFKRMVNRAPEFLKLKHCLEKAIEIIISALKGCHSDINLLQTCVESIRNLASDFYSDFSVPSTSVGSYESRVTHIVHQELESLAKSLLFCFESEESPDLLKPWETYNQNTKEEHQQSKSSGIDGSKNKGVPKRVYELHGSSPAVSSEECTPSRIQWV
UniProt P53671, sequence (P53671 whole entry, looked up): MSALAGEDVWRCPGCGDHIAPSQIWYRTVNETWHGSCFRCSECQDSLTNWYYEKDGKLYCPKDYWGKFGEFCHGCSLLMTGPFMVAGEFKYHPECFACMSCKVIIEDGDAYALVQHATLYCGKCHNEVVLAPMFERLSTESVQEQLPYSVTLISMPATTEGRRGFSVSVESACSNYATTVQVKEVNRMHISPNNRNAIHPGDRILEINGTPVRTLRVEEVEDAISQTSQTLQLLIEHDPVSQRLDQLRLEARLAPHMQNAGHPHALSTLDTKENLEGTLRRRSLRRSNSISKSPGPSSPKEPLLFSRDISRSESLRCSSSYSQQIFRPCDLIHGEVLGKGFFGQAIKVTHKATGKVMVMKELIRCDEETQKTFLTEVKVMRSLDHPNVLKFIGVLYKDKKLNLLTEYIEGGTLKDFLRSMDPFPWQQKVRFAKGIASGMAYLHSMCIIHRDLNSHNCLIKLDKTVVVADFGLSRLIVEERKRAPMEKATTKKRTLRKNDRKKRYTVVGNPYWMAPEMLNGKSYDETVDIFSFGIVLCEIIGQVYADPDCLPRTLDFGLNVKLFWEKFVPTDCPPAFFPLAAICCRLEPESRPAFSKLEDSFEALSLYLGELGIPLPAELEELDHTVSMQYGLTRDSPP
UniProt Q9BV79, sequence (Q9BV79 whole entry, looked up): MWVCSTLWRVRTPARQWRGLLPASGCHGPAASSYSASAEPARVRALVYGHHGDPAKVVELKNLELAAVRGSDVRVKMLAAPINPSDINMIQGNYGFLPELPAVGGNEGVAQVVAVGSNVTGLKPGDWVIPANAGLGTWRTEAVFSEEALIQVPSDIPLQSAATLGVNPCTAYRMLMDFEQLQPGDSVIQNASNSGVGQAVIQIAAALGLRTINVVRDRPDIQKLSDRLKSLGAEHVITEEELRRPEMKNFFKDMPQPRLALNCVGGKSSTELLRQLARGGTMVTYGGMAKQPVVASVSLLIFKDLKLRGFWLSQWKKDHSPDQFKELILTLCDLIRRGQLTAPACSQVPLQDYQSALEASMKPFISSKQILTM
UniProt Q9NZB8, sequence (Q9NZB8 whole entry, looked up): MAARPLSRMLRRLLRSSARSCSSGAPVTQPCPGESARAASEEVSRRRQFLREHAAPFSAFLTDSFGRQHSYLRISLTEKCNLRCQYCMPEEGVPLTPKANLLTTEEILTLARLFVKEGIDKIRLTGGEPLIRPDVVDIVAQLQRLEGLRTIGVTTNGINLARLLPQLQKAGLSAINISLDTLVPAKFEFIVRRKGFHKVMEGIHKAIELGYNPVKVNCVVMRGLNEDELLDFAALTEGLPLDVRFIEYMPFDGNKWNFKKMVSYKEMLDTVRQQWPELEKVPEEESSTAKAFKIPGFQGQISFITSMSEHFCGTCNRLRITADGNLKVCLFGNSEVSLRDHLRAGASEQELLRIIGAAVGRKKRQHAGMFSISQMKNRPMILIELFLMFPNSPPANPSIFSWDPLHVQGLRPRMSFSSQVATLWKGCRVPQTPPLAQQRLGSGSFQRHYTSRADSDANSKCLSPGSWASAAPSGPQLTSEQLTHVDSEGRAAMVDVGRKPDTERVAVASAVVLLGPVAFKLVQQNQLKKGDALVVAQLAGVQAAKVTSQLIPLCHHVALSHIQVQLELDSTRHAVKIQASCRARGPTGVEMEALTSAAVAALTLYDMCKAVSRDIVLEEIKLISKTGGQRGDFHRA
UniProt Q9Y448, sequence (Q9Y448 whole entry, looked up): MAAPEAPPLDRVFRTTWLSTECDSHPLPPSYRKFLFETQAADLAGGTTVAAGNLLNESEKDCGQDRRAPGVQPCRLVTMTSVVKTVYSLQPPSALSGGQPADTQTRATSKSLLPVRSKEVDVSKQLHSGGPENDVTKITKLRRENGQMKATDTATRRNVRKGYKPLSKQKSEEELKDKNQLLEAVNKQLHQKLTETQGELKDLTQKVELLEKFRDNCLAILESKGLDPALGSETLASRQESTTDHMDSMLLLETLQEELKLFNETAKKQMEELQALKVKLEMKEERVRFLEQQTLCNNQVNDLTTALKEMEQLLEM
UniProt Q8NF37, sequence (Q8NF37 whole entry, looked up): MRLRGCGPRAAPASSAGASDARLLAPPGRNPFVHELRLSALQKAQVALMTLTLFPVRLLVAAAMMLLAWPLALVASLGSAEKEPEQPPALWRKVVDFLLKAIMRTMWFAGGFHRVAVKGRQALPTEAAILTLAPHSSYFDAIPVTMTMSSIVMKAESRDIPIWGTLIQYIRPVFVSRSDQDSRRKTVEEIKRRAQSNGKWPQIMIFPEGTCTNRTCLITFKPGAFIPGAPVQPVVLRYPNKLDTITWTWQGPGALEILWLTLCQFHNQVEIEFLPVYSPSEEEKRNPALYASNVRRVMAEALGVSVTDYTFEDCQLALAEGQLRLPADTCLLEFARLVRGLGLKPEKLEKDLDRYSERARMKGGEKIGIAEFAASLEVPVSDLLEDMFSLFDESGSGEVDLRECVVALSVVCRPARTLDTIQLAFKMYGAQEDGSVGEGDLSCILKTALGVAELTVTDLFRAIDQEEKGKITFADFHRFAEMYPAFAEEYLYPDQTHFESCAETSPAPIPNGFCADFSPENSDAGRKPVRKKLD
UniProt O95202, sequence (O95202 whole entry, looked up): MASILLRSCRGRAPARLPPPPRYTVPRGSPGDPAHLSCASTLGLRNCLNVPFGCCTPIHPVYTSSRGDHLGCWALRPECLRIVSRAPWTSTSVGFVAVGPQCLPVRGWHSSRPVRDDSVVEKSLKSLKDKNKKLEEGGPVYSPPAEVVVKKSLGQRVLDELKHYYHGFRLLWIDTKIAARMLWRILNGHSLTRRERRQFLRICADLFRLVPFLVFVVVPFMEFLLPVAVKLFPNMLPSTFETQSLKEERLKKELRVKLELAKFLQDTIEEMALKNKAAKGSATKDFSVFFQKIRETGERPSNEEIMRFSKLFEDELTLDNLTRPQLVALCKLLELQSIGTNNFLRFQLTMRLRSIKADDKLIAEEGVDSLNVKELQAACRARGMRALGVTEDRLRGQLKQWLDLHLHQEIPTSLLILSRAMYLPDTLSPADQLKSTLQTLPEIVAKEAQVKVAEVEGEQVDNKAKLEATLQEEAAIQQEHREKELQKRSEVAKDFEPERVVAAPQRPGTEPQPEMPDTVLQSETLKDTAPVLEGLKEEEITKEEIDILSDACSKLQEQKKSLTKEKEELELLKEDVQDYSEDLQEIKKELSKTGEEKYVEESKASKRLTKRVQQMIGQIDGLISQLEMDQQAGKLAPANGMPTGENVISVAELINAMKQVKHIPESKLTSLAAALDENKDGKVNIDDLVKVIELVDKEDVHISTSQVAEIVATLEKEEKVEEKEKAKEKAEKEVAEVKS

Row | Target | log2 fold change (ibrutinib) | log2 fold change [1] | log2 fold change (ralimetinib) | log2 fold change [2] | log2 fold change [3] | log2 fold change [4] | log2 fold change [5] | log2 fold change [6] | log2 fold change [7] | log2 fold change [8] | log2 fold change (vemurafenib) | log2 fold change [9] | log2 fold change (barasertib) | log2 fold change [10] | log2 fold change (volasertib) | log2 fold change [11] | log2 fold change [12] | log2 fold change [13] | log2 fold change (saracatinib) | log2 fold change (sotrastaurin)
1 | LIMK2 isoform 3 (UniProt P53671) | 0.129 | 0.003 | 0 | 0.018 | 0.008 | -0.03 | -0.005 | 0.175 | 0.013 | -0.073 | 0.031 | 0.046 | -0.062 | -0.173 | -0.002 | -0.046 | 0.963 (active) | 0.023 | -0.017 | -0.05
2 | LPCAT1 (UniProt Q8NF37) | 0.175 | -0.021 | 0 | -0.142 | -0.036 | 0.066 | -0.011 | 0.003 | -0.016 | -0.019 | -0.009 | 0.07 | 0.012 | 0.037 | 0.097 | -0.072 | -0.39 (active) | 0.099 | 0.079 | 0.032
3 | LETM1 (UniProt O95202) | -0.006 | -0.001 | 0.007 | 0.002 | 0.045 | -0.026 | 0.026 | 0.036 | 0 | 0.037 | 0.029 | 0.005 | -0.015 | -0.012 | 0.01 | -0.015 | 0.08 | -0.287 (active) | -0.002 | -0.014
4 | MOCS1 isoform 8 (UniProt Q9NZB8) | 0.186 | 0.08 | -0.066 | 0.035 | 0.049 | -0.005 | -0.003 | 0.069 | -0.026 | -0.002 | 0.063 | 0.022 | 0.166 | -0.043 | -0.004 | -0.015 | -0.063 | -0.013 | 0.006 | -0.018
5 | KNSTRN (UniProt Q9Y448) | -0.017 | 0.018 | 0.027 | 0.081 | -0.008 | 0.022 | -0.023 | -0.032 | 0 | 0.002 | -0.012 | 0.021 | 0.022 | 0.01 | 0.004 | 0.086 | 0.063 | -0.095 | 0.009 | -0.03
6 | KIF14 (UniProt Q15058) | 0.086 | 0.024 | 0.002 | 0.003 | 0.017 | 0.002 | -0.011 | 0.007 | 0.041 | -0.012 | 0.027 | 0.021 | 0.143 | 0.052 | -0.071 | -0.005 | -0.046 | 0.05 | 0.016 | 0.01
7 | MMS19 isoform 8 (UniProt Q96T76) | -0.023 | -0.011 | 0.022 | -0.02 | -0.041 | 0.006 | -0.018 | 0.013 | 0.055 | 0.004 | 0.064 | 0.006 | 0.029 | -0.061 | -0.114 | 0.002 | -0.005 | -0.051 | 0 | 0.026
8 | MECR (UniProt Q9BV79) | 0.025 | -0.029 | -0.006 | -0.049 | 0.008 | 0.008 | 0.058 | -0.006 | 0.006 | 0.011 | 0.055 | 0.035 | 0.008 | -0.05 | -0.008 | 0.004 | -0.043 | 0.023 | 0.095 | -0.007
